Results: PubChem BioAssay AID1159580 (chemical genetic matrix, 2015)
Several values for one entry are separate records, joined by “and”; a condition that tells them apart may be missing. Identical values can stand only once. Among all 5,500 compounds or so, about 2,000 (36%) were called active. Another 18% or so got no clear call; they are omitted. Cut-off read from the data, not from the text of the source: active = normalized growth mostly below about 0.91 (no sharp cut-off); inconclusive = no clear call, values can overlap the other calls; inactive = mostly above about 0.92. The list shows a part of the results.

Test: chemical genetic growth profiling, strain panel (AID 1159580);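 note: tested at 20 µM; growth read once vehicle control cultures reached saturation at 30 °C; 1 = growth at the plate median or of vehicle wells; lower values mean less growth of the strain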
Details: S. cerevisiae deletion strains, growth OD

C=C[C@@](C)(O)CCC1C(=C)CCC2[C@@](C)(CO)CCC[C@]12C (stereo partly drawn)
normalized growth (locus YAL021C, strain ccr4, stronger effect = lower value): 0.994 (inactive)
normalized growth (locus YAL026C, strain drs2, stronger effect = lower value): 0.972 (inactive)
normalized growth (locus YAL030W, strain snc1, stronger effect = lower value): 1.07 (inactive)
normalized growth (locus YBL061C, strain skt5, stronger effect = lower value): 1.06 (inactive)
normalized growth (locus YBR009C, strain hhf1, stronger effect = lower value): 0.925 (inactive)
normalized growth (locus YBR021W, strain FUR4, stronger effect = lower value): 0.772 (active)
normalized growth (locus YBR023C, strain chs3, stronger effect = lower value): 1.02 (inactive)
normalized growth (locus YBR171W, strain sec66, stronger effect = lower value): 1.08 (inactive)
normalized growth (locus YBR229C, strain ROT2, stronger effect = lower value): 1.06 (inactive)
normalized growth (locus YBR231C, strain swc5, stronger effect = lower value): 1.12 [resistant] (active)
normalized growth (locus YBR279W, strain paf1, stronger effect = lower value): 0.997 (inactive)
normalized growth (locus YCL011C, strain gbp2, stronger effect = lower value): 1.02 (inactive)
normalized growth (locus YCL016C, strain dcc1, stronger effect = lower value): 0.974 (inactive)
normalized growth (locus YCL029C, strain bik1, stronger effect = lower value): 0.972 (inactive)
normalized growth (locus YCL061C, strain MRC1, stronger effect = lower value): 0.963 (inactive)
normalized growth (locus YCL069W, strain vba3, stronger effect = lower value): 1.03 (inactive)
normalized growth (locus YCR088W, strain abp1, stronger effect = lower value): 1.06 (inactive)
normalized growth (locus YDL005C, strain med2, stronger effect = lower value): 1.05 (inactive)
normalized growth (locus YDL035C, strain GPR1, stronger effect = lower value): 0.794 (active)
normalized growth (locus YDL040C, strain nat1, stronger effect = lower value): 1.08 [resistant] (active)
normalized growth (locus YDL074C, strain BRE1, stronger effect = lower value): 0.982 (inactive)
normalized growth (locus YDL101C, strain DUN1, stronger effect = lower value): 1.05 (inactive)
normalized growth (locus YDL134C, strain PPH21, stronger effect = lower value): 0.979 (inactive)
normalized growth (locus YDL185W, strain tfp1, stronger effect = lower value): 1.02 (inactive)
normalized growth (locus YDL192W, strain arf1, stronger effect = lower value): 0.989 (inactive)
normalized growth (locus YDR001C, strain nth1, stronger effect = lower value): 1.08 [resistant] (active)
normalized growth (locus YDR069C, strain doa4, stronger effect = lower value): 1.05 (inactive)
normalized growth (locus YDR101C, strain arx1, stronger effect = lower value): 0.915 (active)
normalized growth (locus YDR137W, strain rgp1, stronger effect = lower value): 0.758 (active)
normalized growth (locus YDR150W, strain NUM1, stronger effect = lower value): 1.09 (inactive)
normalized growth (locus YDR159W, strain sac3, stronger effect = lower value): 0.997 (inactive)
normalized growth (locus YDR162C, strain NBP2, stronger effect = lower value): 0.84 (inactive)
normalized growth (locus YDR195W, strain ref2): 1.25 [resistant] (active)
normalized growth (locus YDR297W, strain sur2, stronger effect = lower value): 1.04 (inactive)
normalized growth (locus YDR318W, strain mcm21, stronger effect = lower value): 0.99 (inactive)
normalized growth (locus YDR334W, strain swr1, stronger effect = lower value): 1.1 [resistant] (active)
normalized growth (locus YDR335W, strain msn5, stronger effect = lower value): 0.982 (inactive)
normalized growth (locus YDR388W, stronger effect = lower value): 1.02 (inactive)
normalized growth (locus YDR392W, strain spt3, stronger effect = lower value): 0.833 (inactive)
normalized growth (locus YDR502C, strain sam2, stronger effect = lower value): 0.985 (inactive)
normalized growth (locus YEL003W, strain gim4, stronger effect = lower value): 0.948 (inactive)
normalized growth (locus YEL037C, strain rad23, stronger effect = lower value): 1.05 (inactive)
normalized growth (locus YEL061C, strain CIN8 (second series), stronger effect = lower value): 1.07 (inactive)
normalized growth (locus YEL061C, strain CIN8, stronger effect = lower value): 1.07 (inactive)
normalized growth (locus YER015W, strain faa2, stronger effect = lower value): 1 (inactive)
normalized growth (locus YER016W, strain bim1, stronger effect = lower value): 1.05 (inactive)
normalized growth (locus YER110C, stronger effect = lower value): 1.06 (inactive)
normalized growth (locus YER111C, strain swi4, stronger effect = lower value): 1.07 (inactive)
normalized growth (locus YER155C, strain BEM2 (second series), stronger effect = lower value): 1.22 [resistant] (active)
normalized growth (locus YER155C, strain BEM2, stronger effect = lower value): 1.09 [resistant] (active)
normalized growth (locus YER167W, strain BCK2, stronger effect = lower value): 1.01 (inactive)
normalized growth (locus YFR010W, strain ubp6, stronger effect = lower value): 1.07 (inactive)
normalized growth (locus YGL078C, strain dbp3, stronger effect = lower value): 0.871 (active)
normalized growth (locus YGL086W, strain mad1, stronger effect = lower value): 1 (inactive)
normalized growth (locus YGL167C, strain pmr1, stronger effect = lower value): 1.06 (inactive)
normalized growth (locus YGL173C, strain kem1, stronger effect = lower value): 0.913 (inactive)
normalized growth (locus YGL227W, strain vid30, stronger effect = lower value): 1.06 (inactive)
normalized growth (locus YGL240W, strain doc1, stronger effect = lower value): 0.974 (inactive)
normalized growth (locus YGL248W, strain PDE1, stronger effect = lower value): 0.982 (inactive)
normalized growth (locus YGL253W, strain hxk2, stronger effect = lower value): 1.02 (inactive)
normalized growth (locus YGR078C, strain PAC10, stronger effect = lower value): 1.02 (inactive)
normalized growth (locus YGR135W, strain pre9, stronger effect = lower value): 0.992 (inactive)
normalized growth (locus YGR252W, strain gcn5, stronger effect = lower value): 0.92 (inactive)
normalized growth (locus YHR013C, strain ard1, stronger effect = lower value): 1.11 (inactive)
normalized growth (locus YHR027C, strain rpn1, stronger effect = lower value): 1.02 (inactive)
normalized growth (locus YHR030C, strain SLT2, stronger effect = lower value): 1.09 [resistant] (active) and 0.872 (inactive)
normalized growth (locus YHR079C, strain IRE1 (second series), stronger effect = lower value): 1.05 (inactive)
normalized growth (locus YHR079C, strain IRE1, stronger effect = lower value): 0.862 (inactive)
normalized growth (locus YHR094C, strain hxt1, stronger effect = lower value): 1.04 (inactive)
normalized growth (locus YHR129C, strain ARP1, stronger effect = lower value): 1.05 (inactive)
normalized growth (locus YHR142W, strain chs7, stronger effect = lower value): 1.01 (inactive)
normalized growth (locus YHR200W, strain rpn10, stronger effect = lower value): 1.02 (inactive)
normalized growth (locus YIL066C, strain RNR3, stronger effect = lower value): 0.996 (inactive)
normalized growth (locus YIL073C, strain SPO22, stronger effect = lower value): 1.01 (inactive)
normalized growth (locus YIL125W, strain kgd1, stronger effect = lower value): 0.973 (inactive)
normalized growth (locus YIR030C, strain dcg1, stronger effect = lower value): 1.05 (inactive)
normalized growth (locus YJL092W, strain hpr5, stronger effect = lower value): 1.02 (inactive)
normalized growth (locus YJL095W, strain BCK1 (second series), stronger effect = lower value): 1.07 (inactive)
normalized growth (locus YJL095W, strain BCK1, stronger effect = lower value): 1.02 (inactive) and 0.886 (inactive)
normalized growth (locus YJL115W, strain asf1, stronger effect = lower value): 1.07 (inactive)
normalized growth (locus YJL129C, strain trk1, stronger effect = lower value): 1.02 (inactive)
normalized growth (locus YJL134W, strain LCB3, stronger effect = lower value): 1.07 (inactive)
normalized growth (locus YJL154C, strain vps35, stronger effect = lower value): 1.09 [resistant] (active)
normalized growth (locus YJL164C, strain tpk1, stronger effect = lower value): 0.963 (inactive)
normalized growth (locus YJL166W, strain qcr8, stronger effect = lower value): 0.968 (inactive)
normalized growth (locus YJL168C, strain set2, stronger effect = lower value): 1.07 (inactive)
normalized growth (locus YJL187C, strain SWE1 (second series), stronger effect = lower value): 0.995 (inactive)
normalized growth (locus YJL187C, strain SWE1, stronger effect = lower value): 1.01 (inactive)
